# Experimental data as given in PubChem BioAssay.
# “And” between values parts separate entries of the source, which are not always exact repeats. Equal values may be shown once. The source made the active and inactive calls. Rule as the data show it, unless noted: active = nuclear beta-catenin stimulation mostly above about 4.2% (no sharp cut-off); inactive = mostly below about 10%.
# Experiments:
# [1] = compounds altering viability of human ES cells (AID 493140; call rule not given here;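 also: cells exposed to compounds for four days before counting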); conditions: human embryonic stem cell survival screen; stronger effect = higher value
# [2] = Wnt pathway potentiators raising nuclear beta-catenin – imaging, WNT3A-conditioned medium, mouse C2C12, NPC library, primary screen (AID 1117326); conditions: stronger effect = higher value
# [3] = stimulators of insulin release from INS-1E, primary screen, cell-based, 5 mM glucose, NPC library (AID 1117329;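 active = compound raises insulin release from rat beta cells at 5 mM glucose, no numeric limit stated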); conditions: rat INS-1E insulin secretion, at 10 µM, stronger effect = higher value
# [4] = growth inhibition of GSK3B-pretreated HCT116 cells – cell-based, CellTiter-Glo, 0.2 to 20 µM (AID 1117336;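 active = compounds lowering colon cancer cell viability after pretreatment blocking the GSK3B kinase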); conditions: HCT116 viability after GSK3B inhibitor, at 20 µM, stronger effect = higher value
# [5] = inhibition of endothelial tube formation, primary screen, imaging, VEGF stimulated, CD31 staining, tube area, NPC library (AID 1117340;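 active = compound that reduces growth-factor-driven endothelial tube area in a mixed cell culture, no cutoff stated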); conditions: VEGF-stimulated ADSC/ECFC co-culture, at 10 µM, stronger effect = higher value
# [6] = GLP1 release stimulators, primary, NCI-H716, NPC library (AID 1117341;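 active = compound raises GLP1 secretion from the human gut endocrine cells, with no numeric limit stated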); conditions: NCI-H716 cells, at 10 µM, stronger effect = higher value
# [7] = HCT116 colon cancer cell growth inhibition, primary screen, CellTiter-Glo luminescence, NPC library (AID 1117342;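 active = compounds that lower survival of HCT116 colon cancer cells in the luminescence readout, no numeric limit stated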); conditions: at 20 µM (top of the series)
# [8] = reduced SW480 viability measured with CellTiter-Glo, NPC library, primary (AID 1117343;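 active = compounds that lower viability of the colon cancer cells in the luminescence readout, with no numeric limit stated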); conditions: CellTiter-Glo luminescence; at 20 µM (top of the series) unless noted
# [9] = NPC library primary testing for decreased DLD-1 cell viability via CellTiter-Glo (AID 1117346;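 active = compounds that lower survival of DLD-1 colon cancer cells in the luminescence readout, no cutoff given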); conditions: DLD-1 viability, CellTiter-Glo luminescence; at 20 µM (top of the series)
# [10] = molecular target: NAD(+) hydrolase SARM1 (Homo sapiens) (UniProt Q6SZW1); assay: blocking NAD cleavage by SARM1 SAM-TIR – cell lysate, NAD-Glo luminescence (AID 1508614;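 active = compound whose remaining NAD level is above about 45 nM, limit read from the data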;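 also: higher remaining NAD means stronger inhibition of SARM1 NADase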); conditions: SAM-TIR HEK293T lysate NADase, at 1 µM, stronger effect = higher value
# [11] = molecular target: Mitogen-activated protein kinase 7 (Homo sapiens) (UniProt Q13164); assay: Gal4-ERK5 driven luciferase induction – cell-based, HTS, primary screen (AID 1508626;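 active = luciferase signal above three times the same-plate solvent-only control wells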;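 also: luciferase driven by Gal4-ERK5 fusion binding five Gal4 sites before minimal TATA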); conditions: HeLa Gal4-ERK5 transactivation, 18 h, at 5 µM, stronger effect = higher value
# [12] = viability loss with induced miR-34 in A549 – imaging, A549 dox-inducible miR-34, nuclei and caspase counts, primary screen (AID 1347080;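 active = compounds whose cell count with miR-34 switched on is under 0.7 times the count with it off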); conditions: A549 miR-34 inducible, Hoechst nuclei count, 48 h
# [13] = blockers of cellular phospholipid synthesis – cell-based, LOPAC library, screen 4, primary screen (AID 1347384; call rule not given here); conditions: animal cells, phospholipid biosynthesis inhibition screen; at 10 µM
# [14] = MELAS cybrid and Rieske KO viability enhancers – cell-based, MELAS cybrids, Rieske KO mouse fibroblasts, CellTiter-Glo, primary screen (AID 1508586;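 active = mean z-score across replicates of 1.96 or higher in either the MELAS or the Rieske mutant cell line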;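 also: z relative to plate mean and SD of compound and empty wells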); conditions: low glucose
# [15] = galactose survival enhancers in mitochondrial complex I cybrids – cell-based, galactose medium, ATP luminescence, primary screen (AID 1645843;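 active = z-score of at least 1.8 in each of two replicates, scored against plate mean and spread of sample wells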;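 also: positive z means more ATP and so rescue of galactose-driven cybrid death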); conditions: complex I mutant cybrid cells, 72 h, stronger effect = higher value
# [16] = P. berghei load reduction in hepatocytes – cell-based, HepG2, luciferase luminescence, HepG2 viability, primary screen (AID 624349; in the data active = parasite load remaining mostly below about 12%, no sharp cut-off; inactive = mostly above about 10%;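 also: 100% = mean of DMSO negative control wells on the same plate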); conditions: P. berghei liver stage in HepG2, luciferase luminescence, concentration not given here; parasite load remaining: stronger effect = lower value; viability: measured here: HepG2 viability without parasites
# [17] = stronger effect = lower value, cell number ratio, induced over uninduced
# [18] = measured here: relative caspase fold change +Dox/-Dox
# [19] = measured here: total cells with miR-34 induction, stronger effect = lower value
# [20] = measured here: total cells without miR-34 induction
# [21] = MELAS cybrid survival, CellTiter-Glo 48 h, stronger effect = higher value
# [22] = Rieske KO mouse fibroblast survival, CellTiter-Glo 72 h
# NAD(+) hydrolase SARM1 (Homo sapiens), sequence (Q6SZW1 whole entry, looked up, the tested form may be a part): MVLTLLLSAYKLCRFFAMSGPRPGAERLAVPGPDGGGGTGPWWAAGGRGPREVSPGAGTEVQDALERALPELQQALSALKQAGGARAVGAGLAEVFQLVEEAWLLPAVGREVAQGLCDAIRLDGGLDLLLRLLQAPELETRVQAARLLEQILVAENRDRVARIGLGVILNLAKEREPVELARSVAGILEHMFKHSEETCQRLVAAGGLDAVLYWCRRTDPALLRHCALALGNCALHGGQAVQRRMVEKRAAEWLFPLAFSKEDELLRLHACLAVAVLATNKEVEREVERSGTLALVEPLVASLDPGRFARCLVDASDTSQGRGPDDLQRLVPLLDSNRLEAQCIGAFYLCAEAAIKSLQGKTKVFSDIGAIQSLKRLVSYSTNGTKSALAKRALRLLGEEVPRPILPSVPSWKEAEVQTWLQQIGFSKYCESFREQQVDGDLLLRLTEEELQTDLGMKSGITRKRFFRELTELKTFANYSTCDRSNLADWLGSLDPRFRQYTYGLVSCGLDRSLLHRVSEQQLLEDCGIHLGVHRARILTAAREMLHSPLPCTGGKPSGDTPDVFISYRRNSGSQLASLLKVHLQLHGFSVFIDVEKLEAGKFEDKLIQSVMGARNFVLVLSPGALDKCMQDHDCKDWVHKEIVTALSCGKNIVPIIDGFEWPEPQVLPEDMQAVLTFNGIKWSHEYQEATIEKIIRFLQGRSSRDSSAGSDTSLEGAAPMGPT
# Mitogen-activated protein kinase 7 (Homo sapiens), sequence (Q13164 whole entry, looked up, the tested form may be a part): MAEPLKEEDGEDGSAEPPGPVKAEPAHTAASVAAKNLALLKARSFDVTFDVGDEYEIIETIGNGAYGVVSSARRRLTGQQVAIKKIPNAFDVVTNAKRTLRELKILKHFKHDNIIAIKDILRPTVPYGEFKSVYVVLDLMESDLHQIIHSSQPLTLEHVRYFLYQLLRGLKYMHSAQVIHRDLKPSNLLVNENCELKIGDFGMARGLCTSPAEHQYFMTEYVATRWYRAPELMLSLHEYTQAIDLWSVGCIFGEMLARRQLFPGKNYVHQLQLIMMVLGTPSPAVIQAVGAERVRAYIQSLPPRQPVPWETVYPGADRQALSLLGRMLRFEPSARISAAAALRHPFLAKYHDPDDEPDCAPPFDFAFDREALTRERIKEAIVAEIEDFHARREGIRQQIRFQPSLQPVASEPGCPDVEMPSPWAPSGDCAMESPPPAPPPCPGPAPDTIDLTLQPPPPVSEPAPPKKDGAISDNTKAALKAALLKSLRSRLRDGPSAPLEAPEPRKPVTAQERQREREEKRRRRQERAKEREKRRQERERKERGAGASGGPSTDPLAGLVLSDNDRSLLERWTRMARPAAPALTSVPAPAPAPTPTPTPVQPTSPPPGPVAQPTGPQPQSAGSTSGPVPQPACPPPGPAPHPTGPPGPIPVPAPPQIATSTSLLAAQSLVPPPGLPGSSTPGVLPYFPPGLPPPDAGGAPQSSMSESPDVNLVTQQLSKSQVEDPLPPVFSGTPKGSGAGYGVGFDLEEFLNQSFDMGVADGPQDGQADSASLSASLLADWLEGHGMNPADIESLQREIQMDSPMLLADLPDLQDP
smiles,measurement,setting,value
C[C@@H]1CCC[C@H](C)N1,survival,[1],4.42 (inactive)
same,nuclear beta-catenin stimulation,[2]; at 10 µM,1.3% (inactive)
same,nuclear beta-catenin stimulation,"[2]; stimulation, at 2 µM",1%
same,insulin secretion stimulation,[3],-1.2% (inactive)
same,viability decrease,[4],-2.8% (inactive)
same,tube area decrease,[5],3.6% (inactive)
same,GLP1 secretion stimulation,[6],0.5% (inactive)
same,inhibition of viability,[7],-4.9% (inactive)
same,viability decrease (inhibition),[8],6.2% (inactive)
same,viability decrease (inhibition),[9],2.2% (inactive)
CC(C)(CO)[C@@H](O)C(=O)NCCC(=O)NCCSSCCNC(=O)CCNC(=O)[C@H](O)C(C)(C)CO,nuclear beta-catenin stimulation,[2]; at 10 µM,0% (inactive)
same,nuclear beta-catenin stimulation,"[2]; stimulation, at 2 µM",-1.3%
same,insulin secretion stimulation,[3],0.15% (inactive)
same,GLP1 secretion stimulation,[6],2% (inactive)
same,remaining NAD,[10],10 nM (inactive)
same,luciferase signal,[11],160 AU (active)
CCC1Nc2cc(Cl)c(S(N)(=O)=O)cc2S(=O)(=O)N1 (configuration not stated),nuclear beta-catenin stimulation,[2]; at 10 µM,-0.1% (inactive)
same,nuclear beta-catenin stimulation,"[2]; stimulation, at 2 µM",-1.8%
same,insulin secretion stimulation,[3],0.25% (inactive)
same,GLP1 secretion stimulation,[6],2% (inactive)
CCCCCCCC(=O)OCC(COC(=O)CCCCCCC)OC(=O)CCCCCCC,nuclear beta-catenin stimulation,[2]; at 10 µM,-0.5% (inactive)
same,nuclear beta-catenin stimulation,"[2]; stimulation, at 2 µM",-1.9%
same,insulin secretion stimulation,[3],0.2% (inactive)
same,GLP1 secretion stimulation,[6],-5.4% (inactive)
CN1CCN(c2cc3c(nn2)Oc2ccccc2N3C)CC1,nuclear beta-catenin stimulation,[2]; at 10 µM,0.9% (inactive)
same,nuclear beta-catenin stimulation,"[2]; stimulation, at 2 µM",0.3%
same,insulin secretion stimulation,[3],-1.15% (inactive)
same,GLP1 secretion stimulation,[6],5.9% (inactive)
CNS(=O)(=O)CCc1ccc2[nH]cc(C3CCN(C)CC3)c2c1,nuclear beta-catenin stimulation,[2]; at 10 µM,0.7% (inactive)
same,nuclear beta-catenin stimulation,"[2]; stimulation, at 2 µM",0.4%
same,insulin secretion stimulation,[3],0.5% (inactive)
same,GLP1 secretion stimulation,[6],-4.5% (inactive)
same,fold change,[12]; [17],1.03 (inactive) and 0.889 (inactive)
same,fold change,[12]; [18],0.856 and 0.863
same,cell count,[12]; [19],10300 and 7800
same,cell count,[12]; [20],9960 and 8780
same,outcome,[13],inactive
same,z-score,[14]; [21],-0.419 (inactive)
same,z-score,[14]; [22],0.51
same,z-score,[15],-0.035 (inactive)
Cc1cc(OI)c(C(C)C)cc1-c1cc(C(C)C)c(OI)cc1C,nuclear beta-catenin stimulation,[2]; at 10 µM,0% (inactive)
same,nuclear beta-catenin stimulation,"[2]; stimulation, at 2 µM",5.1%
same,viability decrease,[4],13.9% (inactive)
same,tube area decrease,[5],4.7% (inactive)
same,inhibition of viability,[7],-41.6% (inactive)
same,viability decrease (inhibition),[8],10.4% (inactive)
same,viability decrease (inhibition),[9],18.8% (inactive)
CC1CCC(C(C)C)C(OC(=O)c2ccccc2O)C1 (configuration not stated),nuclear beta-catenin stimulation,[2]; at 10 µM,-1.1% (inactive)
same,nuclear beta-catenin stimulation,"[2]; stimulation, at 2 µM",-2.6%
same,insulin secretion stimulation,[3],-1% (inactive)
same,GLP1 secretion stimulation,[6],-8.7% (inactive)
CCOC(=O)c1ccccc1O,nuclear beta-catenin stimulation,[2]; at 10 µM,1.4% (inactive)
same,nuclear beta-catenin stimulation,"[2]; stimulation, at 2 µM",8.4%
same,viability decrease,[4],4.2% (inactive)
same,tube area decrease,[5],-12.2% (inactive)
same,inhibition of viability,[7],3.3% (inactive)
same,viability decrease (inhibition),[8],-4.5% (inactive)
same,viability decrease (inhibition),[9],-2.7% (inactive)
CC(COc1ccccc1)NN (configuration not stated),nuclear beta-catenin stimulation,[2]; at 10 µM,1.8% (inactive)
same,nuclear beta-catenin stimulation,"[2]; stimulation, at 2 µM",5.4%
same,viability decrease,[4],26.7% (inactive)
same,tube area decrease,[5],1.6% (inactive)
same,inhibition of viability,[7],8% (inactive)
same,viability decrease (inhibition),[8],19.2% (inactive)
same,viability decrease (inhibition),[9],7.4% (inactive)
Cc1cc(O)c2c(O)c3c(O)cccc3cc2c1,nuclear beta-catenin stimulation,[2]; at 10 µM,6.3% (inactive)
same,nuclear beta-catenin stimulation,"[2]; stimulation, at 2 µM",4.6%
same,viability decrease,[4],97% (active)
same,tube area decrease,[5],67.8% (active)
same,inhibition of viability,[7],90.6% (active)
same,viability decrease (inhibition),[8],95.1% (active)
same,viability decrease (inhibition),[9],95.3% (active)
C[S+](CC[C@H](N)C(=O)O)C[C@H]1O[C@@H](n2cnc3c(N)ncnc32)[C@H](O)[C@H]1O (some centres not stated),nuclear beta-catenin stimulation,[2]; at 10 µM,0.8% (inactive)
same,nuclear beta-catenin stimulation,"[2]; stimulation, at 2 µM",1.9%
same,insulin secretion stimulation,[3],1.55% (inactive)
same,GLP1 secretion stimulation,[6],-0.4% (inactive)
O=C(OCc1ccccc1)c1cccnc1,nuclear beta-catenin stimulation,[2]; at 10 µM,-0.5% (inactive)
same,nuclear beta-catenin stimulation,"[2]; stimulation, at 2 µM",-2.3%
same,insulin secretion stimulation,[3],0.3% (inactive)
same,GLP1 secretion stimulation,[6],-1.9% (inactive)
NC1=NCC2c3ccccc3Cc3ccccc3N12 (configuration not stated),nuclear beta-catenin stimulation,[2]; at 10 µM,-0.3% (inactive)
same,nuclear beta-catenin stimulation,"[2]; stimulation, at 2 µM",-1%
same,insulin secretion stimulation,[3],12.5% (inactive)
same,GLP1 secretion stimulation,[6],4.4% (inactive)
same,fold change,[12]; [17],0.943 (inactive) and 0.763 (inactive)
same,fold change,[12]; [18],0.904 and 1
same,cell count,[12]; [19],9270 and 7910
same,cell count,[12]; [20],9840 and 10400
same,outcome,[13],inactive
same,z-score,[14]; [21],-0.3 (inactive)
same,z-score,[14]; [22],-0.211
same,z-score,[15],-0.265 (inactive)
O=C(CCCN1CCC(O)(c2cccc(C(F)(F)F)c2)CC1)c1ccc(F)cc1,parasite load remaining,[16],27% (inactive)
same,viability,[16],66%
same,nuclear beta-catenin stimulation,[2]; at 10 µM,14.8% (inactive)
same,nuclear beta-catenin stimulation,"[2]; stimulation, at 2 µM",-1.1%
same,insulin secretion stimulation,[3],-0.35% (inactive)
same,GLP1 secretion stimulation,[6],5.6% (inactive)
same,fold change,[12]; [17],1.01 (inactive) and 0.873 (inactive)
same,fold change,[12]; [18],0.77 and 1.63
same,cell count,[12]; [19],10300 and 9050
same,cell count,[12]; [20],10200 and 10400
same,outcome,[13],inactive
same,z-score,[14]; [21],-0.508 (inactive)
same,z-score,[14]; [22],-1.07
same,z-score,[15],-1 (inactive) and -0.885 (inactive)
COC(=O)CCCCC(CCSS/C(CCO)=C(\C)N(C=O)Cc1cnc(C)nc1N)SC(C)=O (configuration not stated),nuclear beta-catenin stimulation,[2]; at 10 µM,1% (inactive)
same,nuclear beta-catenin stimulation,"[2]; stimulation, at 2 µM",-1%
same,insulin secretion stimulation,[3],0.75% (inactive)
same,GLP1 secretion stimulation,[6],0.4% (inactive)
CCCCCCOC(=O)c1cccnc1,nuclear beta-catenin stimulation,[2]; at 10 µM,5.7% (inactive)
same,nuclear beta-catenin stimulation,"[2]; stimulation, at 2 µM",1.5%
same,insulin secretion stimulation,[3],-1.25% (inactive)
same,GLP1 secretion stimulation,[6],-0.9% (inactive)
FC(F)(F)C(F)(F)C(F)(F)C(F)(F)C(F)(F)C(F)(F)C(F)(F)C(F)(F)Br,nuclear beta-catenin stimulation,[2]; at 10 µM,-0.6% (inactive)
same,nuclear beta-catenin stimulation,"[2]; stimulation, at 2 µM",11.4%
same,viability decrease,[4],8.2% (inactive)
same,tube area decrease,[5],-4.5% (inactive)
same,inhibition of viability,[7],12.1% (inactive)
same,viability decrease (inhibition),[8],-4.8% (inactive)
same,viability decrease (inhibition),[9],7.2% (inactive)
CCCCCCCCCCCCCCCC(=O)OCC=C(C)C=CC=C(C)C=CC1=C(C)CCCC1(C)C,nuclear beta-catenin stimulation,[2]; at 10 µM,-1.5% (inactive)
same,nuclear beta-catenin stimulation,"[2]; stimulation, at 2 µM",-0.3%
same,insulin secretion stimulation,[3],1.2% (inactive)
same,GLP1 secretion stimulation,[6],2.7% (inactive)
CCCCCCCCCCCCCCCCCCOP(=O)([O-])OC1CC[N+](C)(C)CC1,nuclear beta-catenin stimulation,[2]; at 10 µM,-0.8% (inactive)
same,nuclear beta-catenin stimulation,"[2]; stimulation, at 2 µM",-1%
same,insulin secretion stimulation,[3],0.3% (inactive)
same,GLP1 secretion stimulation,[6],0.4% (inactive)
O=C(O)CCC(=O)OC[C@@H](NC(=O)C(Cl)Cl)[C@H](O)c1ccc([N+](=O)[O-])cc1,parasite load remaining,[16],75.9% (inactive) and 67.1% (inactive)
same,viability,[16],75.5% and 91.9%
same,nuclear beta-catenin stimulation,[2]; at 10 µM,2.4% (inactive)
same,nuclear beta-catenin stimulation,"[2]; stimulation, at 2 µM",0.4%
same,insulin secretion stimulation,[3],0% (inactive)
same,GLP1 secretion stimulation,[6],4.4% (inactive)
same,fold change,[12]; [17],0.886 (inactive)
same,fold change,[12]; [18],1.1
same,cell count,[12]; [19],11000
same,cell count,[12]; [20],12500
same,remaining NAD,[10],10 nM (inactive)
same,luciferase signal,[11],44 AU (inactive)
Cn1cc(S(C)=O)c(=O)c2ccc(F)cc21 (configuration not stated),nuclear beta-catenin stimulation,[2]; at 10 µM,0.3% (inactive)
same,nuclear beta-catenin stimulation,"[2]; stimulation, at 2 µM",10.4%
same,viability decrease,[4],-6.9% (inactive)
same,tube area decrease,[5],1.1% (inactive)
same,inhibition of viability,[7],4.2% (inactive)
same,viability decrease (inhibition),[8],-1.3% (inactive)
same,viability decrease (inhibition),[9],-1.8% (inactive)
O=C(NC1CCN(CCc2c[nH]c3ccccc23)CC1)c1ccccc1,nuclear beta-catenin stimulation,[2]; at 10 µM,1% (inactive)
same,nuclear beta-catenin stimulation,"[2]; stimulation, at 2 µM",2%
same,insulin secretion stimulation,[3],1.25% (inactive)
same,GLP1 secretion stimulation,[6],-4.5% (inactive)
